USP30 inh – human USP30 deubiquitinase inhibition | 5.3% of 47,000 active | purified USP30, Ub-rhodamine cleavage fluorescence | Q70CQ3 | inhibition, % at 25 µM
OTUD3 inh – human OTUD3 deubiquitinase inhibition; purified OTUD3, Ub-rhodamine fluorescence, 2 h; inhibition, % at 25 µM; 0.7% of 47,000 active; AID 1645858
Target sequence (Q5T2D3 whole entry, looked up): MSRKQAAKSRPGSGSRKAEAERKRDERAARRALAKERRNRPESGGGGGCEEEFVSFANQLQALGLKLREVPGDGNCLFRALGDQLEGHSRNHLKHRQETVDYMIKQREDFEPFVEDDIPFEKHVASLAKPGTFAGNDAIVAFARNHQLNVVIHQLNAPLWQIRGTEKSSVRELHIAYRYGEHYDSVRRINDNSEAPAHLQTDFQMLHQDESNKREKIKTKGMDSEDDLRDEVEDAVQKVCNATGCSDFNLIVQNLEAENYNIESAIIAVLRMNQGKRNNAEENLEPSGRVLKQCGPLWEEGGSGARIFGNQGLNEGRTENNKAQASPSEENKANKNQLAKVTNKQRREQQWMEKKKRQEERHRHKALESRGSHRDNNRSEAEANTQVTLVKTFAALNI
USP17 block – human USP17-like deubiquitinase inhibition; A8MUK1; purified USP17, Ub-rhodamine cleavage fluorescence, 3 h; inhibition, % at 50 µM; 6.5% of 47,000 active; AID 1645855
USP28 inh – inhibitors of human USP28 deubiquitinase; purified USP28, Ub-rhodamine cleavage fluorescence, 30 min; inhibition, % at 25 µM; 3% of 47,000 active; AID 1645857
The depositor's hits bear a star; i = inactive; · = not tested or not shown. Compounds with a hit are over-represented: about 11% of the library has one in this group of screens. Cut-off read from the data, not from the text of the source: active = inhibition above about 30%; inactive = the rest.

SMILES	USP30 inh	OTUD3 inh	USP17 block	USP28 inh
COc1ccc(OCC(=O)N2CCc3cc(-c4noc(C)n4)ccc32)cc1	3	5	35*	8
Cc1cccc(C(=O)N2CCN(C3CCCCC3)CC2)c1	22	25	10	18
O=C(OCC(=O)N1CCc2ccccc21)c1cc([N+](=O)[O-])ccc1NCCO	·	8	60*	·
C=C1CCC[C@]2(C)C[C@H]3OC(=O)C(CN(C)C[C@@H](O)c4cccc(O)c4)[C@H]3C[C@@H]12 (some centres undefined)	-53	-9	-16	-10
O=C(Cn1c(=O)n(CCCC(=O)NC2CCCC2)c(=O)c2cc(Cl)ccc21)Nc1cccc(F)c1	37*	-2	3	-1
O=C(CSc1nc2ccncc2[nH]1)Nc1ccc(Br)cc1F	19	-1	61*	0
COCCN1Cc2cccc(C(=O)NCc3ccccc3OC)c2C1=O	6	-1	-10	11
COc1ccccc1Cc1nc(-c2cn(-c3ccc(C)cc3)nn2)no1	13	1	-11	3
O=C(NCc1ccco1)c1ccc2c(c1)N(Cc1cccc(Cl)c1)C(=O)c1ccccc1S2	-27	18	38*	12
CC(C)C[C@@H](NC(=O)C1CCN(C(=O)[C@H](C)NC(=O)OC(C)(C)C)CC1)C(=O)O	22	8	·	8
O=C1N(Cc2cccnc2)CCN1c1ccc(F)c(Cl)c1	·	11	8	·
COc1ccc(-c2c(NC(=O)C3COc4ccccc4O3)n[nH]c2C)cc1OC (centres undefined)	11	8	0	32*
CCOC(=O)c1cc2c(ccn2C)n1Cc1ccc(C#N)cc1	-135	-29	20	-35
COc1ccccc1CCNC(=O)Cc1cc(-c2ccc(F)cc2F)on1	-73	2	-23	-2
CN(N=O)C(=O)NC1C(O)OC(CO)C(O)C1O (centres undefined)	12	-1	-1	-4
CCN1CCN(C(=O)c2cc(-c3ccccc3)cn2C)CC1	7	7	-2	-3
Cc1ccc(CNC(=O)Cn2c(N3CCCCC3)nc(C)cc2=O)cc1	36*	16	41*	23
O=C(CSc1nc2ccccc2[nH]1)c1c[nH]c2ccccc12	33*	0	20	-2
COc1ccccc1N1CCN(C(=O)Cn2ccc3ccc(N4CCOCC4)nc32)CC1	-382	-62	-53	-76
O=C(NCc1noc(-c2ccccc2)n1)c1ccc(F)cc1	25	-1	·	-1
O=C1c2ccccc2C2(CCCC2)C(=O)N1Cc1ccccc1	6	9	33*	14
Cc1cccc(OCCCn2c(CN(C)C(=O)c3ccco3)nc3ccccc32)c1	-2	-7	-14	-10
CC(=O)Nc1ccc(O)c(-c2nc3cc(C)ccc3o2)c1	-39	10	51*	9
CCC(=O)N1CC[C@@H]2Oc3ccccc3S(=O)(=O)N(Cc3cccnc3)[C@H]2CC1	0	0	-23	9
Cc1ccc(-c2noc(-c3cn(Cc4ccc(N)cc4)cn3)n2)cc1	-3	-13	0	4
SMILES	USP30 inh	OTUD3 inh	USP17 block	USP28 inh
O=C1CN(C(=O)CC2CCCCC2)C(c2ccccc2)c2cc(Br)ccc2N1 (centres undefined)	41*	13	12	25
O=C(Nc1ccc2c(c1)OCCO2)c1c(-c2ccccc2)nnc2ccccc12	-12	-7	31*	-5
O=C(O[C@@H]1C[C@H]2C(=O)N[C@H](Cc3ccccc3)C(=O)N2C1)c1ccccc1	11	4	8	3
Cc1ccc(C)c(NC(=O)CCc2c(C)nn(-c3cc(N4CCOCC4)ncn3)c2C)c1	34*	8	20	6
Cn1c(NC(=O)c2ccc(Cl)cc2)c(-c2ccccc2)c(=O)c2ccccc21	0	-2	4	-10
COc1ccc(S(=O)(=O)c2nnn(-c3ccc(C)cc3)c2C)cc1	-20	12	-26	14
CC(=O)Nc1ccc(C(=O)NCC(=O)N2CCCc3ccccc32)cc1	-11	-15	-14	-16
COc1cc(NC(=O)Cn2c(=O)n(CC3CCC(C(=O)NC4CCCC4)CC3)c(=O)c3ccccc32)cc(OC)c1 (centres undefined)	44*	43*	61*	28
CC(=O)c1cccc(NC(=O)Nc2ccc(-c3nnc(-c4ccccc4)o3)cc2)c1	3	5	4	6
O=C(COc1ccc(Cl)cc1)NCc1nnc(SCC(=O)NCc2ccc(F)cc2)o1	27	0	1	7
CCN1CCCC1CN(Cc1cc2cc(OC)ccc2[nH]c1=O)C(=O)NCc1ccccc1 (centres undefined)	-41	-24	53*	-11
Cc1ccc(-c2cc(C#N)c(=O)n(Cc3ccccc3)c2)cc1	11	13	7	0
CC(NC(=O)c1snc(-c2ccccn2)c1N)c1ccccc1 (centres undefined)	-8	-10	-1	-5
